Screening results: PubChem, National Center for Advancing Translational Sciences (NCATS)
This is a sample that favours compounds with a hit; in the whole collection about 9.3% have one here.
Rab9 prom act: qHTS Assay for Rab9 Promoter Activators | Huh7 Rab9 promoter-luciferase reporter, luminescence, 24 h | Potency, µM (series often up to 9.22 µM), inactives show at the highest dose activation, negative = inhibition, actives largely listed as activators | 320,000 compounds, 2.8% hits; also: % of control where 0% means no effect; nearly all actives have a fitted effect of over 60% in size
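Huh7 cells stably carrying Rab9 promoter–luciferase reporter, plated 1500 cells/well, compound added after 2 h and incubated 24 h at 37 °C; luciferase luminescence then read after 10 min with detection reagent.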
SMN2 splice enh: qHTS Assay for Enhancers of SMN2 Splice Variant Expression. HEK293 SMN2-luciferase splicing reporter, luminescence, 30-36 h. Potency, µM (highest dose often 46.1 µM), inactives show at the top dose activity change, positive = activation, most hits filed as activators. 210,000 compounds, 2.8% hits; also: % of control where 0% means no effect; nearly all actives have a fitted effect of over 55% in size
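HEK293 cells carry an SMN2 […]–luciferase reporter in which exon 7 inclusion puts luciferase in frame. Cells were plated 10-12 h before compound addition, then incubated 30-36 h at 37C. ONE-Glo luminescence was read; sodium butyrate at 4.5 mM final served as control.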
FLuc modulator: qHTS profiling assay for firefly luciferase inhibitor/activator using purifed enzyme and Km concentrations of substrates (counterscreen for miR-21 project) | purified FLuc, Km substrates, luminescence inhibition | Luciferin 4-monooxygenase (Photinus pyralis), P08659 | 360,000 compounds, 6.9% hits | Potency, µM (doses to about 57.5 µM), for the others: at the highest dose activity change, negative = inhibition, most hits filed as inhibitors;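 also: plate controls were vehicle for no effect and reference inhibitor for full effect; nearly all actives have a fitted effect of over 55% in size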
Target sequence (P08659 whole entry, looked up): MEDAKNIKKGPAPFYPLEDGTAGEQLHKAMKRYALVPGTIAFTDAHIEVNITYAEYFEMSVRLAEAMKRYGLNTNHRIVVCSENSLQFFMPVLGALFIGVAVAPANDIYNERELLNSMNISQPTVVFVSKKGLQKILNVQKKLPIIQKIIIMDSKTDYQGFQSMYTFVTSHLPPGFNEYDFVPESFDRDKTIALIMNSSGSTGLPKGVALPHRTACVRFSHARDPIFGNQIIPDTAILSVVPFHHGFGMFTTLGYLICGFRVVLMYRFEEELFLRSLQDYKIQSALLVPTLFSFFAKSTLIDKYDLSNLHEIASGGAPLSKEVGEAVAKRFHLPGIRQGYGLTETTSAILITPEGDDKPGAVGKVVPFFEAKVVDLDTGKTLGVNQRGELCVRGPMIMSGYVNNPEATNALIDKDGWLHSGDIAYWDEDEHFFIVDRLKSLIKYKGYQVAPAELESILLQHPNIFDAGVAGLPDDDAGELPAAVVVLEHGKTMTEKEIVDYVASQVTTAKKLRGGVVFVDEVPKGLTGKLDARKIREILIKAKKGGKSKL
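Purified P. pyralis luciferase (10nM final) with 10uM D-luciferin and 10uM ATP (Km levels) in 50mM Tris acetate pH 7.5, 10mM Mg acetate, 0.01% Tween-20, 0.05% BSA; qHTS 6-point titration, ~60 µM downward; luminescence read.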
NPC1 promoter act: qHTS Assay for NPC1 Promoter Activators | Huh7 NPC1 promoter luciferase reporter, 24 h | Potency, µM (series often up to 9.22 µM), for inactives: at the top dose activation, most hits filed as activators | 320,000 compounds, 2.4% hits; also: % of control where 0% means no effect; nearly all actives have a fitted effect of over 60% in size
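Cells: Huh7 expressing luciferase under the NPC1 promoter, 1500/well. Seeded 2 h, compound added, incubated 24 h at 37 °C. Luciferase reagent, 10 min ambient, then luminescence.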
ELG1 genotox: qHTS screen for small molecules that induce genotoxicity in human embryonic kidney (HEK293T) cells expressing luciferase-tagged ELG1. HEK293T ELG1-luciferase reporter, luminescence, 16 h. Potency, µM (doses to about 46 µM), inactives show at the highest dose activity change, positive = activation, most hits filed as activators. 330,000 compounds, 1.3% hits. AID 504466, 2011; also: % of control where 0% means no effect; nearly all actives have a fitted effect of over 60% in size
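Reporter readout depends on ELG1 protein level, which increases with genetic stress. After 16 hr compound exposure at 37 °C, luciferase activity was quantified using ONE-Glo.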
ELG1 DNA repair: qHTS screen for small molecules that inhibit ELG1-dependent DNA repair in human embryonic kidney (HEK293T) cells expressing luciferase-tagged ELG1. HEK293T ELG1-luciferase reporter, luminescence, 16 h; DNA damage induced by 5-fluorouridine. Potency, µM (doses to about 46.1 µM), without a hit: at the highest dose activity change, negative = inhibition, most hits filed as inhibitors. 330,000 compounds, 2.3% hits. AID 504467, 2011; also: % is scaled to controls: 0 for no effect and ±100 for the full control effect; nearly all actives have a fitted effect of over 55% in size
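Reporter activity after DNA damage by 5-fluorouridine is monitored. Compound-treated cells incubate 16 hr at 37 °C, then ONE-Glo is added for 30 min before luminescence reading.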
Starred values were filed as active, the others as inactive; ? = inconclusive; . = no result shown; [ ] = dose if it differs, or a comment. Calls follow the shape of the dose curve; as a rule, active = well fitted curve in the direction sought with a large enough effect; inconclusive = small, poorly fitted or top-dose-only effect, or another doubt; inactive = no such curve, though single readings can be large; an effect the other way counts as inactive or inconclusive. Potency is read from the fitted curve at half-maximal effect.

SMILES | Rab9 prom act | SMN2 splice enh | FLuc modulator | NPC1 promoter act | ELG1 genotox | ELG1 DNA repair
O=C(CSc1nc2cc(Cl)ccc2o1)c1cccs1 | 12% | 3% | 19µM* | 9% | ? | ?
O=c1oc2ccccc2cc1-c1csc(Cc2nc(-c3ccc(Cl)cc3)cs2)n1 | -31% | -76% | 6% | -22% | 9% | ?
O=C(CNC(=O)c1ccc(Br)o1)NNC(=O)c1ccccc1O | -2% | . | -2% | 0% | 0% | -1%
COc1ccc(C2=NC(c3ccncc3)=Nc3ccc(OC)cc3N2)cc1 | . | 9% | -13% | . | . | .
Cc1ccc(C(=O)N/N=C/C2=Cc3ccccc3OC2C)cc1 (configuration not stated) | 28% | ? | 3µM* | 22% | 1% | 0%
O=C(Nc1ccc2c(c1)OCO2)c1ccccn1 | 1.4µM* | . | 9.5µM* | 1.8µM* | ? | ?
O=C(/C=C/c1ccccc1Cl)c1ccc(O)cc1 | 1%[1.84 µM] | . | 9.5µM* | -4% | 13% | ?
CNC(=S)N/N=C/c1ccccc1Cl | 0% | 26% | 2% | -1% | 4% | ?
CCN(CC)CCn1c(=S)[nH]c2cc(C(=O)NCc3ccc(C)cc3)ccc2c1=O | 2% | . | 2% | -2% | 3% | 21%
O=C(CCc1ccccc1)NNC(=O)Nc1ccccc1 | -8% | 15% | 7% | -2% | 1% | 5%
CC(=O)Nc1ccn(-c2ccccc2)n1 | 17% | 16% | ? | 13% | 5% | ?
C=CCn1cc(/C=N/NC(=O)COc2cccc3cccnc23)c2ccccc21 | 1% | 12% | ? | 0% | 2% | -39%
COC(C[C@@H]1O[C@@H]1[C@H](O)COCc1ccccc1)OC | -4% | . | 2% | -2% | 5% | -2%
Cc1ccc(NC(=O)CCc2c(C)nn(-c3ccc(N4CCOCC4)nn3)c2C)c(C)c1 | -3% | . | -11% | -4% | 0% | 8%
C=CCOC(=O)N[C@@H](c1ccc(Br)cc1)C(C(C)=O)C(C)=O | . | 8% | . | . | . | .
O=C(NCCC1=CCCCC1)c1ccc(Br)o1 | 25% | 29% | ? | 26% | 16µM* | ?
CC(C)CCNC(=O)c1ccc(Cn2c(SCC(=O)NC(C)C)nc3ccccc3c2=O)cc1 | . | . | 0% | . | . | .
CCN1CCN(Cc2ccc(NC(=O)Nc3ccccc3OC)cc2)CC1 | ? | . | 11µM* | ? | 18µM* | ?
COCCNC(=O)/C(C#N)=C/c1cccc(/C=C(\C#N)C(=O)NCCOC)c1 | 0% | ? | ? | -3% | -21% | 21µM*
Cc1cccc(C)c1OCc1cc(C(=O)N2CC3C[C@@H]4CC2C[C@H](C3)C4)no1 | 1.6µM* | . | ? | 2µM* | 2% | ?
CCOC(=O)N1CCN(C(=O)c2ccc3nc(SCc4ccc(F)cc4)n(C)c3c2)CC1 | -5% | -31% | -1% | 3% | -5% | 13µM*
O=C(c1cccc(F)c1)N1CCC2(CC1)CCN(c1ccccn1)CC2 | . | -40% | . | . | . | .
CCC(O)(C(=O)Nc1ccccc1C(F)(F)F)c1ccccc1OC (configuration not stated) | -11% | . | -3% | -3% | 0% | -4%
O=C(CSc1nc(-c2ccccc2)cc(C(F)(F)F)n1)c1cccc([N+](=O)[O-])c1 | 1% | -3% | 0% | 0% | -1% | 18µM*
COc1cc(NC(=O)c2ccc([N+](=O)[O-])cc2)c(OC)cc1NC(=O)CC(C)C | -5% | 0% | -1% | -1% | 12% | 9%
CCOc1ccc(NC(=O)c2cnc3ccccn3c2=O)cc1 | . | 3% | ? | . | . | .
